Experimental findings from PubChem BioAssay (NCI) are described below.

Assay [1] can be described thus: NCI Yeast Anticancer Drug Screen. Data for the rad50 strain (AID 155).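 Note: 0% = growth of vehicle-only cultures of the same strain.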 The settings on record: S. cerevisiae rad50 strain growth inhibition, hits give high values. In a few lines: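 A DNA repair-deficient yeast mutant serves as the test organism; compound-induced growth inhibition is calculated against vehicle-treated cells.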
A short description of assay [2]: NCI Yeast Anticancer Drug Screen. Data for the mec2-1 strain (AID 157). Conditions: S. cerevisiae mec2-1 strain, hits give high values. In outline:
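Readout is yeast growth inhibition, normalised to vehicle-treated controls, in the mec2-1 strain exposed to compound.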

Assay [3] in a line: NCI Yeast Anticancer Drug Screen. Data for the sgs1 mgt1 strain (AID 161).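 Note: 0% = growth of cultures given vehicle only.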 Conditions: S. cerevisiae sgs1 mgt1 strain, hits give high values. In outline: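 Compounds are added to genetically altered yeast, and growth is compared with cultures given vehicle alone to give percent inhibition.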
Assay [4] in a line: NCI Yeast Anticancer Drug Screen. Data for the cln2 rad14 strain (AID 165).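 Note: 0% = growth equal to vehicle treated cultures.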 The settings on record: S. cerevisiae cln2 rad14 strain, hits give high values. In a few lines:
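Relative to vehicle controls, growth inhibition of compound-treated cln2 rad14 yeast was recorded.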

A short description of assay [5]: NCI Yeast Anticancer Drug Screen. Data for the bub3 strain (AID 167). Conditions: S. cerevisiae bub3 mutant strain, hits give high values. In outline:
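Inhibition values come from growth of compound-treated mutant yeast normalised to vehicle-treated controls.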

The nature of assay [6]: NCI Yeast Anticancer Drug Screen. Data for the mlh1 rad18 strain (AID 175). Conditions: S. cerevisiae mlh1 rad18 strain growth inhibition, hits give high values. In a few lines:
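Test agents were incubated with a yeast strain of defined genotype (DNA damage repair defect). Inhibition of growth was derived by comparison with vehicle-exposed cultures.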

Where [7] appears, read: at 5.0 µM (retest, dose inferred, filed as 0.5).
Setting [8] is: at 50.0 µM (retest, dose inferred, filed as 5.0).

Structures are written as SMILES. About 79,000 compounds went through this panel and 15% of them were active in at least one assay; those are over-represented in the sample as a whole. Unmarked numbers belong to inactive results. Activity calls are given as the source filed them. Cut-off read from the data, not from the text of the source: active = growth inhibition above about 70%; inactive = the rest.

Regarding `CC(NC(=O)OCc1ccccc1)C(=O)NC(C(=O)O)C(C)C` (configuration not stated), the growth inhibition in assay [1] (setting [7]) was 29%; in assay [1] (setting [8]), 66%; in assay [1] (at 50.0 µM), 63.1%; in assay [2] (setting [7]), 22%; in assay [2] (setting [8]) it was 46%; in assay [2] (at 50.0 µM), 38%. Also, the growth inhibition in assay [3] (setting [7]) is 27%; in assay [3] (setting [8]), 65%; in assay [3] (at 50.0 µM) it was 60.6%; in assay [4] (setting [7]), 37%; in assay [4] (setting [8]), 48%; in assay [4] (at 50.0 µM), 59.6%. The growth inhibition was 37% in assay [5] (setting [7]); 84% (active) in assay [5] (setting [8]); 34.9% in assay [5] (at 50.0 µM); 14% in assay [6] (setting [7]); 86% (active) in assay [6] (setting [8]); 74% (active) in assay [6] (at 50.0 µM).

For `CC(C)CCCC(C)C1CCC2C3CCC4=CC(O)CCC4(C)C3CCC12C` (configuration not stated), the growth inhibition is -5% in assay [1] (setting [7]); 96% (active) in assay [1] (setting [8]); 93.8% (active) in assay [1] (at 50.0 µM); 1% in assay [2] (setting [7]); 94% (active) in assay [2] (setting [8]); 90.3% (active) in assay [2] (at 50.0 µM). For the same compound, the growth inhibition in assay [3] (setting [7]) was -2%; in assay [3] (setting [8]), 92% (active); in assay [3] (at 50.0 µM), 93% (active); in assay [4] (setting [7]), -8%; in assay [4] (setting [8]), 95% (active); in assay [4] (at 50.0 µM) it was 94.3% (active). In addition, the growth inhibition was -5% in assay [5] (setting [7]); 97% (active) in assay [5] (setting [8]); 94% (active) in assay [5] (at 50.0 µM); -3% in assay [6] (setting [7]); 97% (active) in assay [6] (setting [8]); 93.5% (active) in assay [6] (at 50.0 µM).

Consider `COC(=O)C1c2cc(C)ccc2-c2ccc(C)cc21`, for which the growth inhibition in assay [1] (setting [7]) is 31%; in assay [1] (setting [8]), 2%; in assay [1] (at 50.0 µM), 13.6%; in assay [2] (setting [7]), 3%; in assay [2] (setting [8]) it was -17%; in assay [2] (at 50.0 µM), 13.3%. Besides, the growth inhibition in assay [3] (setting [7]) was 0%; in assay [3] (setting [8]), 23%; in assay [3] (at 50.0 µM), 2.95%; in assay [4] (setting [7]) it was -14%; in assay [4] (setting [8]), 8%; in assay [4] (at 50.0 µM) it was 30.2%. The growth inhibition was -10% in assay [5] (setting [7]); 18% in assay [5] (setting [8]); 6.75% in assay [5] (at 50.0 µM); 4% in assay [6] (setting [7]); 26% in assay [6] (setting [8]); 49.5% in assay [6] (at 50.0 µM).

On to `CCOC(=O)/C(=C\c1ccc([N+](=O)[O-])cc1)C(C)=O`, for which the growth inhibition in assay [1] (setting [7]) was 46%; in assay [1] (setting [8]), 99% (active); in assay [1] (at 50.0 µM), 92.8% (active); in assay [2] (setting [7]), 39%; in assay [2] (setting [8]) it was 99% (active); in assay [2] (at 50.0 µM) it was 94.7% (active). In addition, the growth inhibition is 25% in assay [3] (setting [7]); 98% (active) in assay [3] (setting [8]); 92.5% (active) in assay [3] (at 50.0 µM); 17% in assay [4] (setting [7]); 98% (active) in assay [4] (setting [8]); 87.1% (active) in assay [4] (at 50.0 µM). For the same compound, the growth inhibition in assay [5] (setting [7]) is 40%; in assay [5] (setting [8]) it was 99% (active); in assay [5] (at 50.0 µM), 92.4% (active); in assay [6] (setting [7]), 30%; in assay [6] (setting [8]) it was 99% (active); in assay [6] (at 50.0 µM) it was 91.8% (active).

With `CCc1cccc(CC)c1NC1=C(Cl)C(=O)c2ccccc2C1=O`, the growth inhibition in assay [1] (setting [7]) is 99% (active); in assay [1] (setting [8]), 99% (active); in assay [1] (at 50.0 µM), -21.1%; in assay [2] (setting [7]) it was 100% (active); in assay [2] (setting [8]), 99% (active); in assay [2] (at 50.0 µM), 5%. Also, the growth inhibition is 99% (active) in assay [3] (setting [7]); 99% (active) in assay [3] (setting [8]); 14.5% in assay [3] (at 50.0 µM); 95% (active) in assay [4] (setting [7]); 98% (active) in assay [4] (setting [8]); -26.9% in assay [4] (at 50.0 µM). Moreover, the growth inhibition was 99% (active) in assay [5] (setting [7]); 98% (active) in assay [5] (setting [8]); 5.15% in assay [5] (at 50.0 µM); 99% (active) in assay [6] (setting [7]); 98% (active) in assay [6] (setting [8]); 19.1% in assay [6] (at 50.0 µM).

In the case of `COc1ccc(OC)c(/C=C2/C(=O)ON=C2C)c1`, the growth inhibition in assay [1] (setting [7]) is -14%; in assay [1] (setting [8]), 7%; in assay [1] (at 50.0 µM), 42.4%; in assay [2] (setting [7]) it was -11%; in assay [2] (setting [8]), 5%; in assay [2] (at 50.0 µM), 54.4%. The growth inhibition in assay [3] (setting [7]) is 1%; in assay [3] (setting [8]), 27%; in assay [3] (at 50.0 µM), 70% (active); in assay [4] (setting [7]) it was 0%; in assay [4] (setting [8]), 14%; in assay [4] (at 50.0 µM), 22%. Also, the growth inhibition was 11% in assay [5] (setting [7]); 23% in assay [5] (setting [8]); 43.5% in assay [5] (at 50.0 µM); 8% in assay [6] (setting [7]); 23% in assay [6] (setting [8]); 22.7% in assay [6] (at 50.0 µM).

With `Cc1cccc(N2C(=O)c3ccccc3C2(c2ccccc2)N2CCCCC2)c1` (configuration not stated), the growth inhibition is -1% in assay [1] (setting [7]); -5% in assay [1] (setting [8]); 65% in assay [1] (at 50.0 µM); 0% in assay [2] (setting [7]); -1% in assay [2] (setting [8]); 28% in assay [2] (at 50.0 µM). Further, the growth inhibition is 4% in assay [3] (setting [7]); 2% in assay [3] (setting [8]); 73.7% (active) in assay [3] (at 50.0 µM); 2% in assay [4] (setting [7]); -2% in assay [4] (setting [8]); 75.3% (active) in assay [4] (at 50.0 µM). Besides, the growth inhibition in assay [5] (setting [7]) was -2%; in assay [5] (setting [8]), -6%; in assay [5] (at 50.0 µM) it was 50.3%; in assay [6] (setting [7]) it was -2%; in assay [6] (setting [8]) it was -9%; in assay [6] (at 50.0 µM) it was 58.5%.

For `CCCCCCCCCCCCCC[N+]1(CC)CCCCC1`, the growth inhibition in assay [1] (setting [7]) was 77% (active); in assay [1] (setting [8]) it was 99% (active); in assay [1] (at 50.0 µM), 90.2% (active); in assay [2] (setting [7]) it was 99% (active); in assay [2] (setting [8]), 99% (active); in assay [2] (at 50.0 µM) it was 91.3% (active). Further, the growth inhibition was 99% (active) in assay [3] (setting [7]); 100% (active) in assay [3] (setting [8]); 92.2% (active) in assay [3] (at 50.0 µM); 84% (active) in assay [4] (setting [7]); 99% (active) in assay [4] (setting [8]); 89.8% (active) in assay [4] (at 50.0 µM). In addition, the growth inhibition was 99% (active) in assay [5] (setting [7]); 99% (active) in assay [5] (setting [8]); 90.8% (active) in assay [5] (at 50.0 µM); 67% in assay [6] (setting [7]); 99% (active) in assay [6] (setting [8]); 89.5% (active) in assay [6] (at 50.0 µM).

In the case of `COc1ccc(NC(=O)C(Cc2ccccc2)NC(C)=O)cc1` (configuration not stated), the growth inhibition in assay [1] (setting [7]) is 9%; in assay [1] (setting [8]), 7%; in assay [1] (at 50.0 µM), 48.6%; in assay [2] (setting [7]) it was 1%; in assay [2] (setting [8]) it was -9%; in assay [2] (at 50.0 µM), -5.75%. The growth inhibition is -12% in assay [3] (setting [7]); -14% in assay [3] (setting [8]); 3.15% in assay [3] (at 50.0 µM); -5% in assay [4] (setting [7]); 1% in assay [4] (setting [8]); -55.5% in assay [4] (at 50.0 µM). Further, the growth inhibition is -4% in assay [5] (setting [7]); -2% in assay [5] (setting [8]); 9.7% in assay [5] (at 50.0 µM); -1% in assay [6] (setting [7]); -25% in assay [6] (setting [8]); 6.2% in assay [6] (at 50.0 µM).
